# PubChem BioAssay (NCATS)
# Several values for one entry are separate records, joined by “and”; a condition that tells them apart may be missing. Equal values may be shown once. A number with no mark means an inactive call. Records with an inconclusive call do not appear. A call without a number means that no potency is given here. Activity calls are given as the source filed them. Unless noted, the call rests on the fitted dose curve; in most records, active means well fitted curve in the direction sought with a large enough effect; inconclusive means small, poorly fitted or top-dose-only effect, or another doubt; inactive means no such curve, though single readings can be large; an effect the other way counts as inactive or inconclusive.
# Assays:
# [1] = biological target: Voltage-gated inwardly rectifying potassium channel KCNH2 (Homo sapiens) (UniProt Q12809); experiment: qHTS Assay for Small Molecule Inhibitors of the Human hERG Channel Activity (AID 588834);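 further: top concentration of the series differs between compounds; lower thallium flux fluorescence means stronger hERG block; nearly all actives have a fitted effect of over 50% in size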
# Chain of Voltage-gated inwardly rectifying potassium channel KCNH2 (Homo sapiens) (Q12809 whole entry, looked up): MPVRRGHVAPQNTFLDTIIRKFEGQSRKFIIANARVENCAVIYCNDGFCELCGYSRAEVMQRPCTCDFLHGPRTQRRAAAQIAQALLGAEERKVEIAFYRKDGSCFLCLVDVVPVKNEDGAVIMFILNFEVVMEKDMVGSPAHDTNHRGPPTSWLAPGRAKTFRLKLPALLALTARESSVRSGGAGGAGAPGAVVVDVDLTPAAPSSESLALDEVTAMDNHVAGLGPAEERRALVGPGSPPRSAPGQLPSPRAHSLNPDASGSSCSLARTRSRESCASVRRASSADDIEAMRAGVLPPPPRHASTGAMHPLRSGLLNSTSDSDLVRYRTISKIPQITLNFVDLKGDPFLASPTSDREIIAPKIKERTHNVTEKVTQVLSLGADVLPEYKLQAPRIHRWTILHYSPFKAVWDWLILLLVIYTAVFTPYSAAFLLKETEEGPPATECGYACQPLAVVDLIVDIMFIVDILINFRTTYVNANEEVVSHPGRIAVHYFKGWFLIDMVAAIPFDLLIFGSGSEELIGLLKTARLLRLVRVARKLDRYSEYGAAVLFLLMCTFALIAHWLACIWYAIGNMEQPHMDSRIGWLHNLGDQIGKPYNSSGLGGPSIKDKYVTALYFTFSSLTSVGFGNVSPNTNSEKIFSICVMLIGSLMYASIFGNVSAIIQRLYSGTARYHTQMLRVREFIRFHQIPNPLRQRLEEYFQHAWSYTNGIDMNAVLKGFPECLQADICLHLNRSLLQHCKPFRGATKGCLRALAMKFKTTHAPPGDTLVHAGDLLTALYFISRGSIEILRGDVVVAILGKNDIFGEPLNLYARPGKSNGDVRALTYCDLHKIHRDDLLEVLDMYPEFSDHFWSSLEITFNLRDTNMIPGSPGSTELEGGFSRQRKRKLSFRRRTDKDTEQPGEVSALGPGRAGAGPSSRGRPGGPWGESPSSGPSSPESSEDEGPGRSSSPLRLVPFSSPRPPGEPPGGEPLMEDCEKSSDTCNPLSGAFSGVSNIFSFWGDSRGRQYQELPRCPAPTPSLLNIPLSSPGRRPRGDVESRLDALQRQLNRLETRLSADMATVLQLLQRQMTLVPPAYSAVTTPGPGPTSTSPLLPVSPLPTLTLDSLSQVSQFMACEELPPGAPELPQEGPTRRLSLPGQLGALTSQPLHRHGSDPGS
# Method in brief: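 Measured: FluxOR fluorescence after thallium stimulation in U2OS cells transduced with hERG by baculovirus. Compounds pre-incubated around 10 min; medium Opti-MEM with 2% FCS. AC50 from Hill equation.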
# [2] = biological target: Pyruvate kinase PKM (Homo sapiens) (UniProt P14618); experiment: qHTS Assay for Inhibitors of Human Muscle Pyruvate Kinase (AID 958); conditions: purified human PKM enzyme activity
# Chain of Pyruvate kinase PKM (Homo sapiens) (P14618 whole entry, looked up): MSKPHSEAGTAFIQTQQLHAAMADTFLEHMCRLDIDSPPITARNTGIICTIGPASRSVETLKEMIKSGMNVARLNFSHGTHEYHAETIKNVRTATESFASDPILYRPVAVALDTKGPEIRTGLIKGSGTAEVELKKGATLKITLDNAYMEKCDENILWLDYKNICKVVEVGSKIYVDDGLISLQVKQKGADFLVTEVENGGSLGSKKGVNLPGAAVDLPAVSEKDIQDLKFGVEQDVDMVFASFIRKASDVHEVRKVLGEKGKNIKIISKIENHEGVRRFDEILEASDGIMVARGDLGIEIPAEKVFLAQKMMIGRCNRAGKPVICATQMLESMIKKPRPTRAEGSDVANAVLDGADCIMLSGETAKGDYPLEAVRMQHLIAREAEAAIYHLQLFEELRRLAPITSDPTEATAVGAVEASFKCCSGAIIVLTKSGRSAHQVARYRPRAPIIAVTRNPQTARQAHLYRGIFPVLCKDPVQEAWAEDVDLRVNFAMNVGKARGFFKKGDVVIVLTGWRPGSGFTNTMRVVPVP
# Method in brief: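 Compound pinned into substrate mix (0.5 mM PEP, 0.1 mM ADP), then 0.1 nM PKM2 added; 1 h, RT. Stop/detection luciferase reagent added, luminescence read. Normalized to no-inhibition and no-enzyme or reference-inhibitor controls.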
# [3] = biological target: Pyruvate kinase (Leishmania mexicana) (UniProt Q27686); experiment: qHTS Validation Assay for Activators of Leishmania Mexicana Pyruvate Kinase (AID 959)
# Chain of Pyruvate kinase (Leishmania mexicana) (Q27686 2-499 E452W): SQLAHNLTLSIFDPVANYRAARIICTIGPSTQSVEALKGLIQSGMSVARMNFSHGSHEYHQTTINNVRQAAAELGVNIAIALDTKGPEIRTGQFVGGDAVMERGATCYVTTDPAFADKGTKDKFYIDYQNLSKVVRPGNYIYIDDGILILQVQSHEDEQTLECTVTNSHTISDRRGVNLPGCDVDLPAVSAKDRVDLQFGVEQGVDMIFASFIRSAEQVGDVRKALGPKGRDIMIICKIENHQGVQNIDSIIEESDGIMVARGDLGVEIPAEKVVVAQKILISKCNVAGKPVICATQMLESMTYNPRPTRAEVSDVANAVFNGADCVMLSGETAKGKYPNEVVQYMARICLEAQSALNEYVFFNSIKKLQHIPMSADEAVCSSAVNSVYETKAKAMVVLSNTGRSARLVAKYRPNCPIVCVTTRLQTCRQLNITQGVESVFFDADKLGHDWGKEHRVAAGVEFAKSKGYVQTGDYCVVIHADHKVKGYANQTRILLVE
# Method in brief: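 Purified LmPYK (E451W mutant, 0.2 nM) was incubated 1 h at room temperature with 0.5 mM PEP and 0.1 mM ADP in 50 mM imidazole pH 7.2, 50 mM KCl, 7 mM MgCl2; ATP formed was read by PKLight luminescence, normalized to DMSO wells.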
# [4] = biological target: Lysosomal acid glucosylceramidase (Homo sapiens) (UniProt P04062); experiment: Glucocerebrosidase-p2 (AID 348; in the data active means potency below about 10 µM; further: potency means the concentration at half of the fitted maximal effect); conditions: purified GBA, blue fluorogenic substrate, 40 min
# Chain of Lysosomal acid glucosylceramidase (Homo sapiens) (P04062 whole entry, looked up): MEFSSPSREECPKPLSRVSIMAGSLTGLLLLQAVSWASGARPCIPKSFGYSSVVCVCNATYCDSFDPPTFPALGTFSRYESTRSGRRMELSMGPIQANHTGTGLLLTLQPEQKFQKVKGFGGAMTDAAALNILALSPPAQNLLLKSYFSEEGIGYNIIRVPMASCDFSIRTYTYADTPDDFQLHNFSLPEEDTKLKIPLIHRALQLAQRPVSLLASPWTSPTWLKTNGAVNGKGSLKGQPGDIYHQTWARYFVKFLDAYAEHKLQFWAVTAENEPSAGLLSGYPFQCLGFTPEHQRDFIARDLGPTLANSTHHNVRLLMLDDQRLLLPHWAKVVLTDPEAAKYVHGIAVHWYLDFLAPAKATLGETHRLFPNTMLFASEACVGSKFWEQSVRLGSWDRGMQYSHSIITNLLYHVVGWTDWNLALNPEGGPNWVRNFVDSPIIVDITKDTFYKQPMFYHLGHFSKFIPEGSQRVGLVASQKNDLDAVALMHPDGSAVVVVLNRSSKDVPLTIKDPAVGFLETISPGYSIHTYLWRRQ
# Method in brief: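 Compounds titrated from 0.6 nM upwards against 0.2 nM enzyme in pH 5.9 citric acid/KH2PO4, taurocholate, tween-20; blue fluorogenic substrate 80 uM, 40 min room temperature, stopped and read Ex 365/Em 440 for AC50.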
# [5] = biological target: Bile acid receptor (Homo sapiens) (UniProt Q96RI1); experiment: qHTS assay for small molecule antagonists of farnesoid X receptor signaling (AID 588526; calls by dose curve)
# Chain of Bile acid receptor (Homo sapiens) (Q96RI1 whole entry, looked up): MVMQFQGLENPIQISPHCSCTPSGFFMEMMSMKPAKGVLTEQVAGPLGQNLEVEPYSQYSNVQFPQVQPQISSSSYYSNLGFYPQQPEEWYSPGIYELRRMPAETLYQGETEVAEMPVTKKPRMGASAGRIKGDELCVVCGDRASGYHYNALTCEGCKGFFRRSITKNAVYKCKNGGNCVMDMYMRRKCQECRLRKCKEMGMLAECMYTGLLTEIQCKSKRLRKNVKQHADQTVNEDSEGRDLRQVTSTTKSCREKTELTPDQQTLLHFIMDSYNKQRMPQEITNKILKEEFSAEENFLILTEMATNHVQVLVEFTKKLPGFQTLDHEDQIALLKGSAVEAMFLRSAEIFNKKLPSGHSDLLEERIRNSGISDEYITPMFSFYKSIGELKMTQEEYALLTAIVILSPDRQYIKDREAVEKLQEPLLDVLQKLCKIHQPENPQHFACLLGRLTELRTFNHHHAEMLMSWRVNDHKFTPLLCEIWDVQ
# Method in brief: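 Concentration-response titrations were fitted to the Hill equation for half-maximal inhibition and maximal response, with data normalised to 50 uM chenodeoxycholic acid and DMSO control wells. Cells: FXR-UAS-bla HEK293T, dialyzed FBS.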
# [6] = biological target: Glucocorticoid receptor (Homo sapiens) (UniProt P04150); experiment: qHTS assay for small molecule agonists of glucocorticoid receptor signaling (AID 588532; active means well fitted curve in the direction sought with a large enough effect in the signal ratio, with a control signal flat; the % refers to the signal ratio); conditions: HeLa MMTV-bla, beta-lactamase ratio, agonist, 18 h; active compounds read high; percent of dexamethasone control, DMSO zero
# Chain of Glucocorticoid receptor (Homo sapiens) (P04150 whole entry, looked up): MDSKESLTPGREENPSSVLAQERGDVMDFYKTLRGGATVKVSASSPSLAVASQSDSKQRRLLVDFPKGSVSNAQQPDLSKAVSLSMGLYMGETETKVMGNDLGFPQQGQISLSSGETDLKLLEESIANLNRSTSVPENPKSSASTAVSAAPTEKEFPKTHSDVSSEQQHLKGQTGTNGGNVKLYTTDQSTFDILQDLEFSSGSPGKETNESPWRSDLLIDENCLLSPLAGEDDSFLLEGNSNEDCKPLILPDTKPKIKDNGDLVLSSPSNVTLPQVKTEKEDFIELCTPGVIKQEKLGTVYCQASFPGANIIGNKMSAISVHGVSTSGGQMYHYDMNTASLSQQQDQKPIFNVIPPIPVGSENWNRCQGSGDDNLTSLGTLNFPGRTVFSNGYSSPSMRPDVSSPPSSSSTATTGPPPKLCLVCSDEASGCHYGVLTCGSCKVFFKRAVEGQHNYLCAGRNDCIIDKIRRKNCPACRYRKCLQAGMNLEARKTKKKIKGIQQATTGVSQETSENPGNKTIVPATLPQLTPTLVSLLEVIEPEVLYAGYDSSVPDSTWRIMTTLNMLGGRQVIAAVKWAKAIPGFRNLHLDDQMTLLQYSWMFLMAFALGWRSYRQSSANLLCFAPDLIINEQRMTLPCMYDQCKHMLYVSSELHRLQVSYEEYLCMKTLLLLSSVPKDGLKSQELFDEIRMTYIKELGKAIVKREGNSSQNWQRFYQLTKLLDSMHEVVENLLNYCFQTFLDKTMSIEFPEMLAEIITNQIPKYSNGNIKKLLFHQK
# Excerpt: NIH Chemical Genomics Center [NCGC] U.S. Environmental Protection Agency [EPA] National Institutes of Environmental Health Sciences [NIEHS] National Toxicology Program [NTP] NCGC Assay Overview The Glucocorticoid receptor (GR), a nuclear receptor subfamily member and its natural ligands includes […] etc. The GR is a validated drug target for inflammation. GR ligands such as dexamethasone are clinically available as anti-inflammatory drugs. Glucocorticoids implicate role in carbohydrate, protein and lipid metabolisms and programmed cell death. They are also a component of many chemotherapy regimens for the treatment of leukemias, lymphomas, and myelomas because of their role in the induction of apoptosis.
# NCGC Assay Protocol Summary Using a beta-lactamase reporter-gene under control of glucocorticoid response element (GRE), a cell-based assay [CellSensor MMTV-bla HeLa cell line assay developed by Invitrogen] was used to measure GR ligands signaling. CellSensor MMTV-bla HeLa cells were used with assay medium containing 1% charcoal/dextran treated FBS, 0.1 mM NEAA, 1 mM sodium pyruvate and 25mM HEPES. […] Library compounds were measured for their ability to stimulate the reporter gene activity. […] The fluorescence intensity (405 nm excitation, 460/530 nm emission) was measured using an EnVision plate reader. […] Detection; Fluorescence; Envision plate reader
# [7] = qHTS assay for small molecule activators of the nuclear factor-kappa B (NF-kB) signaling pathway (AID 651749; active means well fitted activation curve with a large enough effect in the signal ratio; the % refers to the signal ratio; further: series mostly up to about 77 µM); conditions: NF-kB-bla ME-180 cells, beta-lactamase FRET ratio, 16 h; active compounds read high
# Method in brief: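 ME-180 cells stably carrying a beta-lactamase reporter under an NF-kB response element were exposed to compound or DMSO vehicle for 16 hr at 37C, 5% CO2. Pathway activation was read by FRET, since reporter expression disrupts FRET.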
# [8] = qHTS assay for small molecule agonists of the antioxidant response element (ARE) signaling pathway measured by Nrf2-dependant transcriptional activity (AID 720636; active means well fitted curve in the direction sought with a large enough effect in the repeat runs; an effect the other way counts as inactive or inconclusive)
# Method in brief: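 Nrf2-dependent transcription read as ONE-Glo luciferase signal from ARE-luc HepG2 reporter cells after 16 hr compound treatment at 37 C, 5% CO2, in assay medium with 1% dialyzed FBS.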
structure (smiles),measurement,setting,value
C[N+](C)(C)CCC(=O)c1cccc2ccccc12,Potency,[1],inactive
Cc1cccc(/C=C\c2ccccc2)n1,Potency,[2],15.8 µM (active)
same,Potency,[3],inactive
C[C@@H](C[C@H](N)C(=O)O)C(=O)O,Potency,[4],> 11.4 µM
CC(=O)[C@H]1[C@H](C#N)C[C@H]2[C@@H]3CC=C4C[C@@H](O)CC[C@]4(C)[C@H]3CC[C@@]21C,outcome,[5],inactive
same,activation,[6],-8.47% and 3.7%
same,activation,[7],-1.18% and -2.42%
same,outcome,[8],inactive
